Experimental data as given in PubChem BioAssay (NCATS).
Unmarked numbers belong to inactive results. For some of these results: Potency and affinity values are given separately. Calls of active or inactive are those of the source. How the calls were made is not given here.

Legend:
[1] = Ebola virus entry assay, green fluorescence channel
[2] = Ebola virus entry assay, blue channel fluorescence
[3] = Ebola virus entry assay, ratio channel
[4] = Ebola virus entry assay, reporter ratio channel; Channel type: primary
Wherever efficacy is given: 0% is about no effect.

SMILES	efficacy [1] [%]	AC50 [2]	AC50 [3]	AC50 [4]	outcome [2]	outcome [3]	outcome [4]
O=C(CN1CCN(Cc2ccc3c(c2)OCO3)CC1)N1c2ccccc2Sc2ccccc21	86.4	39.8 µM (active)	25.1 µM (active)	25.1 µM (active)	–	–	–
CN1CCC(OC(c2ccccc2)c2ccccc2)CC1	74.4	14.1 µM (active)	10 µM (active)	10 µM (active)	–	–	–
Cc1ccc(N(CC2=NCCN2)c2cccc(O)c2)cc1	66	35.5 µM (active)	31.6 µM (active)	31.6 µM (active)	–	–	–
CCCCN1CCCC1C(=O)Nc1c(C)cc(C)cc1C (centres undefined)	111	–	–	–	inactive	inactive	inactive
COc1ccc2c(c1)c(CC(=O)OCC(=O)O)c(C)n2C(=O)c1ccc(Cl)cc1	44.7	–	–	–	inactive	inactive	inactive
CCCCCCCCNC(C)C(O)c1ccc(SC(C)C)cc1 (centres undefined)	48.4	14.1 µM (active)	11.2 µM (active)	11.2 µM (active)	–	–	–
COC(=O)C1=C(C)NC(C)=C(C(=O)OC(C)(C)CN(C)CCC(c2ccccc2)c2ccccc2)C1c1cccc([N+](=O)[O-])c1 (centres undefined)	39.5	14.1 µM (active)	12.6 µM (active)	12.6 µM (active)	–	–	–
Cc1nc2ccccc2n1Cc1ccc(Cl)cc1	42.7	–	–	–	inactive	inactive	inactive
OC(CCCN1CCCCC1)(c1ccccc1)c1ccccc1	50.3	10 µM (active)	7.94 µM (active)	7.94 µM (active)	–	–	–
NC(=O)C1(N2CCCCC2)CCN(CCCN2c3ccccc3CCc3ccc(Cl)cc32)CC1	-222	3.98 µM (active)	3.55 µM (active)	3.55 µM (active)	–	–	–
O=C(OCC(O)CO)c1ccccc1Nc1ccnc2cc(Cl)ccc12 (centres undefined)	41.9	39.8 µM (active)	20 µM (active)	20 µM (active)	–	–	–
CCN(CC)CCCN(c1ccccc1)C1Cc2ccccc2C1	47.4	3.55 µM (active)	3.55 µM (active)	3.55 µM (active)	–	–	–
Nc1c2ccccc2nc2ccccc12	59	–	–	–	inactive	inactive	inactive
CCO[C@@H]1O[C@H](C(COCc2ccccc2)OCc2ccccc2)[C@H](OCc2ccccc2)[C@H]1O (some centres undefined)	70	31.6 µM (active)	15.8 µM (active)	15.8 µM (active)	–	–	–
Nc1ccc2cc3ccc(N)cc3nc2c1	154	39.8 µM (active)	39.8 µM (active)	39.8 µM (active)	–	–	–
Clc1ccc(Cn2c(CN3CCCC3)nc3ccccc32)cc1	99.2	28.2 µM (active)	22.4 µM (active)	22.4 µM (active)	–	–	–
